In the library only some 1% were active in any assay of this set; here they are far more common.
APE1 inh – inhibitors of human APE1 endonuclease | Potency, µM (top dose mostly 65.8 µM), actives largely listed as inhibitors | 350,000 tested, 0.35% active | recombinant APE1, TAMRA/BHQ-2 abasic DNA cleavage fluorescence; also: nearly all actives have a fitted effect of over 55% in size
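Incision of a quenched TAMRA/BHQ-2 THF abasic-site duplex (50 nM) by 0.75 nM APE1, after 15 min compound preincubation, measured as fluorescence increase over three 60 s reads. Values normalized to buffer, DMSO and NSC13755 control wells.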
FEN1 inh – human FEN1 inhibition | P39748 | Recombinant FEN1 flap cleavage, fluorescence, 15 min | Potency, µM (titrated, usually from 114 µM), actives largely listed as inhibitors | 390,000 tested, 0.35% active | AID 588795; also: nearly all actives have a fitted effect of over 65% in size
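Nuclease activity of 10 nM FEN1 was measured after 15 min of room-temperature exposure to titrated compounds, by adding 50 nM flap substrate and reading plates at 0 and 15 min.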
WRN helicase inh – inhibitors of human WRN helicase. Q14191. WRN helicase unwinding, fluorescent forked duplex, kinetic. Potency, µM (titrated, usually from 114 µM), most hits filed as inhibitors. 360,000 tested, 0.46% active; also: nearly all actives have a fitted effect of over 55% in size
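WRN at 20 nM final was preincubated with compound for 15 min at room temperature; reaction started with 100 nM forked duplex oligonucleotide carrying fluorophore and quencher plus 2 mM ATP (final). Unwinding followed kinetically by red fluorescence (ex 525/em 598 nm).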
RECQ1 inh-1 – inhibitors of human RECQ1 DNA helicase; RECQ1 DNA unwinding, red fluorescence kinetic read; P46063; AID 2549; 240,000 tested, 0.54% active; Potency, µM (highest dose often 57.3 µM), hits mostly inhibitors; also: nearly all actives have a fitted effect of over 30% in size
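50 nM RECQ1T1 preincubated 15 min with compound in Tris pH 8.0 buffer with MgCl2, DTT, Tween-20 and 2.5 ug/ml poly(dI-dC); started with 200 nM TAMRA/BHQ-2 forked duplex and 2 mM ATP. Unwinding read as fluorescence (525/598 nm), two reads 2 h apart.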
BLM helicase inh – blocks DNA unwinding by human BLM helicase; 350,000 tested, 0.2% active; Potency, µM (top dose mostly 56.1 µM), hits mostly inhibitors; recombinant BLM DNA unwinding, fluorescence dequenching; P54132; AID 2528; also: nearly all actives have a fitted effect of over 35% in size
L3MBTL1 block – blocks human L3MBTL1. Q9Y468. AlphaScreen L3MBTL1–H3K9me1 peptide binding. Potency, µM (highest dose often 57.1 µM), usual class: inhibitors. 230,000 tested, 0.66% active. AID 485360; also: nearly all actives have a fitted effect of over 60% in size
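Read-out is AlphaScreen signal from streptavidin donor and nickel chelate acceptor beads (10 ug/mL final each) bridging L3MBTL1 (50 nM) and biotinylated K9-monomethylated H3(1-15) peptide (75 nM), after 30 min compound exposure at room temperature.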
RECQ1 inh conf – confirmation of human RECQ1 helicase inhibitors; shares compounds with RECQ1 inh-1; RECQ1 helicase DNA unwinding, fluorescence; Potency, µM (top dose mostly 229 µM), hits mostly inhibitors; 610 tested, 28% active; AID 2708; also: nearly all actives have a fitted effect of over 45% in size
RECQ1 ADP FP – counter-screen for RECQ1 inhibitors: ADP displacement. ADP fluorescence polarization displacement counterscreen. 530 tested, 27% active. Potency, µM (titrated, usually from 228 µM), hits mostly inhibitors. AID 2711. shares compounds with RECQ1 inh-1; also: nearly all actives have a fitted effect of over 45% in size
RECQ1 inh-2 – confirmation of human RECQ1 helicase inhibitors | recombinant RECQ1 DNA unwinding, red fluorescence | Potency, µM (series often up to 119 µM), usual class: inhibitors | 1,100 tested, 15% active | shares compounds with RECQ1 inh-1; also: nearly all actives have a fitted effect of over 50% in size
Numbers stand for hits; i = inactive; ? = inconclusive; nt = no result shown; [ ] = another dose, or the depositor's remark. Calls follow the shape of the dose curve; as a rule, active = well fitted curve in the direction sought with a large enough effect; inconclusive = small, poorly fitted or top-dose-only effect, or another doubt; inactive = no such curve, though single readings can be large; an effect the other way counts as inactive or inconclusive.

SMILES	APE1 inh	FEN1 inh	WRN helicase inh	RECQ1 inh-1	BLM helicase inh	L3MBTL1 block	RECQ1 inh conf	RECQ1 inh-2	others
CCOC(=O)c1ccc(N2C(=O)c3[nH]nc(-c4ccccc4)c3C2c2ccc(CC)cc2)cc1 (stereo not given)	nt	i	nt	nt	i	nt	nt	nt
Cc1ccc(NC(=O)/C(=C\c2ccco2)NC(=O)c2ccco2)cc1	i	i	i	nt	i	nt	nt	nt
O=C(O)c1cccc(Cn2c(Cl)c(/C=N/NC(=O)c3cc4ccccc4cc3O)sc2=O)c1	?	18µM	40µM	4.5µM	8.9µM	35µM	?	nt	RECQ1 ADP FP=i
COc1ccc(N(CC(=O)N2c3ccccc3CC2C)S(=O)(=O)c2c(C)noc2C)cc1 (stereo not given)	i	i	i	?	i	i	nt	i
CCOc1c(OC(C)=O)ccc(/C=C/c2ccc3cccc(OC(C)=O)c3n2)c1[N+](=O)[O-]	i	i	i	31.6µM	i	i	nt	i
O=C(COC(=O)c1ccc([N+](=O)[O-])o1)Nc1ccc(F)cc1	i	?	i	nt	nt	i	nt	nt
O=P1(O)Oc2c(c(-c3ccccc3)cc3ccccc23)-c2c(-c3ccccc3)cc3ccccc3c2O1	i	nt	nt	?	i	nt	nt	?
C=C1CC[C@@H]2[C@](C)(CO)[C@H](O)CC[C@@]2(C)[C@@H]1C/C=C1/C(=O)OC[C@H]1O	i	nt	nt	nt	nt	nt	nt	nt
COc1ccc(CCN2CC(C(=O)NC3CCCCC3)CC2=O)cc1OC (stereo not given)	?	i	i	39.8µM	i	nt	nt	?
O=C(OCc1nnc(-c2ccccc2)o1)c1ccc(S(=O)(=O)NCc2ccco2)cc1	?	i	i	40µM	i	i	nt	?
CC(C)NS(=O)(=O)c1ccc(NC(=S)NC(=O)c2ccc(-c3ccccc3)cc2)cc1	i	i	i	?	i	i	nt	i
Cc1nc2[nH]c(=S)[nH]c(=O)c2nc1C	nt	i	?	nt	nt	nt	nt	nt
Cn1c(=O)c(-c2cc(F)cc(F)c2)nc2cnc(N3CCNCC3)nc21	i	nt	nt	i	i	nt	nt	nt
CC1=Nc2ccccc2N=C(NC(=O)CSc2nnnn2-c2ccccc2)C1c1ccccc1 (stereo not given)	i	i	i	i	i	nt	i	nt	RECQ1 ADP FP=i
CN1C(=O)C[C@@H](C(=O)N[C@@H](Cc2cnc[nH]2)C(=O)N2CCC[C@H]2C(N)=O)NC1=O	nt	nt	nt	nt	i	nt	nt	nt
COc1ccccc1-c1no[n+]([O-])c1C#N	i	nt	nt	nt	nt	nt	nt	nt
NC(=O)c1sc2nc(-c3ccco3)ccc2c1N	?	?	?	11µM	i	i	nt	i
CC1CCCCC1NC(=S)NC(=O)c1ccccc1Br (stereo not given)	i	i	i	40µM	i	i	nt	i
CC(OCc1ccccc1)C(NC(=O)OC(C)(C)C)C(=O)NC1COC2CC(n3cc(F)c(=O)[nH]c3=O)OC12 (stereo not given)	i	i	nt	i	i	nt	nt	nt
Nc1c(S(=O)(=O)O)cc(Nc2cccc3ccccc23)c2c1C(=O)c1ccccc1C2=O	?	nt	nt	22.4µM	?	nt	nt	?
COc1ccc(NC(=O)CN(C)C(=O)c2cccc(Oc3ccccc3)c2)cc1	i	i	i	nt	nt	i	nt	nt
O=C1NC(c2cccc3ccccc23)Nc2ccccc21 (stereo not given)	nt	i	i	nt	nt	nt	nt	nt
Oc1cccc(C=Nc2cccc3ccccc23)c1O	i	?	i[11.6 µM]	nt	i	?	nt	nt
CCn1c(CSc2nnc(-c3ccncc3)n2C)nc2cc(C(=O)O)ccc21	i	?	70.8µM	14.1µM	i	nt	39.8µM	79.4µM	RECQ1 ADP FP=7.08µM
Nc1nc2c(nc(Br)n2[C@@H]2O[C@H]3COP(=O)(O)O[C@H]3[C@@H]2O)c(=O)[nH]1	i	nt	nt	i	i	nt	nt	nt
O=C(O)CCC(NC(=O)C1CCCN1C(=O)OCc1ccccc1)C(=O)O (stereo not given)	i	i	i	i	i	i	i	nt	RECQ1 ADP FP=?
Cc1csc(NC(=O)CSc2nnc(-c3ccc(S(=O)(=O)N4CCCC4)cc3)o2)n1	i	i	i	i	i	i	i	nt	RECQ1 ADP FP=i
Cc1ccc(NC(=O)c2c3c(nc4ccccc24)CCC3)cc1S(=O)(=O)N(C)C	?	i	i[11.6 µM]	?	i	nt	nt	?
COc1ccc(C(=O)c2[nH]c(N)c(C(=O)NCCc3c[nH]c4ccccc34)c2-c2ccccc2Br)cc1	nt	nt	i	nt	nt	nt	nt	nt
Nc1cc2c(cc1Br)-c1ccccc1C2=NO	nt	i	?	nt	nt	nt	nt	nt

Screening results deposited in PubChem BioAssay by National Center for Advancing Translational Sciences (NCATS).
